The full ranking holds about 39,000 sequences; the median of “fluorescence intensity (a.u.)” is about 4,300, and the highest 2% start at about 39,000. The list comes from a sample in which the highest values are over-represented; it also holds similar and randomly drawn sequences.
The sequences below were run against T1, OsSMF1 (Oryza sativa, UniProt Q6ZLB0 1-436) (assay: protein-binding microarray (RPBM); PBS, 2% BSA, 51.3 ng/ul salmon testes DNA, 50 uM zinc acetate, 200 nM TF, 25 C, 1 h; high values mean tight binding). Details: protein: recombinant; tags: N-terminal polyhistidine and DsRed monomer fusion (pET32a); chain copies: 2; label: CyDye5-dUTP incorporated in the synthesized complementary strand; 3' TTTTT single-stranded linker to array surface; dsDNA, one strand shown.
T1 sequence: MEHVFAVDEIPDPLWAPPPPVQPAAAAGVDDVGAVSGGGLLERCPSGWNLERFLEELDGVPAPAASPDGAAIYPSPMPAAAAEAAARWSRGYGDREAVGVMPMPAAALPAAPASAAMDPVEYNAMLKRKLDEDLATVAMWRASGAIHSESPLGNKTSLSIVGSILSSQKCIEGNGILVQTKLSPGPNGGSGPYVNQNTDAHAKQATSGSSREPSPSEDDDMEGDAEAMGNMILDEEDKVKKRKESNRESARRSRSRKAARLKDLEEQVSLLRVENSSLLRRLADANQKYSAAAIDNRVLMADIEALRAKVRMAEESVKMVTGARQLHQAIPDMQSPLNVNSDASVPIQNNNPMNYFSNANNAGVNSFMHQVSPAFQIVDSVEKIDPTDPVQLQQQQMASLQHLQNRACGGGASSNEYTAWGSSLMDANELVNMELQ
Outline: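 Transcription factors, each fused N-terminally to a polyhistidine tag and DsRed, were expressed in E. coli BL21-CodonPlus and purified on Ni–NTA. A custom Agilent array was made double-stranded by primer extension with Cy5-dUTP and blocked with 2% BSA. It was incubated with 200 nM protein in PBS, 2% BSA, salmon testes DNA and 50 µM zinc acetate at 25 °C for 1 h, then washed. The binding signal is per-feature fluorescence intensity (arbitrary units) read on an Axon 4000B scanner.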

Sequence	binding signal
TCCAGTTGTGCGTGGAGATGTTGGTGAAGAGCTTCCGCTGCGGAGTCACCTAGTGCAG	4270 fluorescence intensity (a.u.)
CGTGAGCGGGTGGTGGTGGTGATGGCGTTCGCGGTGGCGACGGAGTCACCTAGTGCAG	3520 fluorescence intensity (a.u.)
CTCTCCTACAATAGGATGGACTATGTGACGTAGCACAATGCGGAGTCACCTAGTGCAG	7860 fluorescence intensity (a.u.)
GCTAATTTGACTCGGTTTTCATCTGACGTGGCATTGACGTCGGAGTCACCTAGTGCAG	41400 fluorescence intensity (a.u.)
TTCATATTTATTTGATGACGTGGCTAATCCTGGTCGGATCCGGAGTCACCTAGTGCAG	40700 fluorescence intensity (a.u.)
ACGGGCCGTGCTTGGGCCAGCGGCTCGGCACGTGGGCCGGCGGAGTCACCTAGTGCAG	3480 fluorescence intensity (a.u.)
ACCGAGTAGATCACTTCCGTGCAAGTTGGTTGACAAGTATCGGAGTCACCTAGTGCAG	3480 fluorescence intensity (a.u.)
AAATCAGGAAATGAAAAGCTAGGGTTTTAGGTATTGTAATCGGAGTCACCTAGTGCAG	40800 fluorescence intensity (a.u.)
GGCCCCGTCGACGCTGTGCACCAAACACAATAAAGACATGCGGAGTCACCTAGTGCAG	3430 fluorescence intensity (a.u.)
ATGAAATGGACCTCAAGATCGAGTCATGACAAGACAACGGCGGAGTCACCTAGTGCAG	4150 fluorescence intensity (a.u.)
CCTCCTGCTCAGAGGCAGTTCGGTGACGAGCGGGTTGGAGCGGAGTCACCTAGTGCAG	24400 fluorescence intensity (a.u.)
GGTTTAGACGTGGCGGTGGTGGGTGGCGTACGTTTGGGTTCGGAGTCACCTAGTGCAG	5180 fluorescence intensity (a.u.)
TGTTCATCCAAGGAGATTATCAGGTTGTTTGTATATATAACGGAGTCACCTAGTGCAG	26400 fluorescence intensity (a.u.)
TGCGCCGATAGCTCCTGTCAACGTGTCACGCGCTGCGCCTCGGAGTCACCTAGTGCAG	8650 fluorescence intensity (a.u.)
CTCCGTGAGCCCTTCCTCCTCCGCTCCTCTCCTTTCCGCCCGGAGTCACCTAGTGCAG	15600 fluorescence intensity (a.u.)
GCCAGCTGCCACGTGGGACAAAATCGGGGTCAAAACCACCCGGAGTCACCTAGTGCAG	12700 fluorescence intensity (a.u.)
TCTGACGGGCGATGACGACGACGACGGTGCAAAAGCCTGACGGAGTCACCTAGTGCAG	3310 fluorescence intensity (a.u.)
CTCCCTTCCCTTCCCTTCCTCTCGCCGAACCAACGCGGAACGGAGTCACCTAGTGCAG	3360 fluorescence intensity (a.u.)
ACCGCATCACATCAAGCATCCACCAACCAACCCAACAACACGGAGTCACCTAGTGCAG	3910 fluorescence intensity (a.u.)
TGTGGGGTCCACGTAATGCCACGTCAGCGCAACCTAGGAACGGAGTCACCTAGTGCAG	37100 fluorescence intensity (a.u.)
ACCAAATGACATGACTCACTTAGATCCTAATAGGACATCCCGGAGTCACCTAGTGCAG	4400 fluorescence intensity (a.u.)

Sequence	binding signal
ACCAGTACGCATAGCATCATGTTGTTCCTGTGAAAGCATCCGGAGTCACCTAGTGCAG	3460 fluorescence intensity (a.u.)
GATGTTCAGATGTACAACAGTAATTTGATTGCATCGGCTTCGGAGTCACCTAGTGCAG	3270 fluorescence intensity (a.u.)
AGCTCACCGCATTGTAAAGGCCCTTACTAATCTTAGCAAGCGGAGTCACCTAGTGCAG	40300 fluorescence intensity (a.u.)
GCCGAGAAGGCATCAACGGCACTGGCGAGGCCCTCTCAGCCGGAGTCACCTAGTGCAG	39600 fluorescence intensity (a.u.)
TCTTTTCTAAGTCATGTTAGACCAATAGAGATTTCTCAAACGGAGTCACCTAGTGCAG	27600 fluorescence intensity (a.u.)
TATAGTTGTGTACTAGTGTCACTCACGCCACCCGTCTCATCGGAGTCACCTAGTGCAG	3670 fluorescence intensity (a.u.)
CCCGCGGATCGATCGATCGCCGCCGCGCGCCTGGACGAGCCGGAGTCACCTAGTGCAG	3300 fluorescence intensity (a.u.)
TACGATGAGTCATTTATTGATTATTGTATTAATGTTCCTTCGGAGTCACCTAGTGCAG	11500 fluorescence intensity (a.u.)
AATTAATCCATTATTAACAAATGTTTACTGTAGCATCACACGGAGTCACCTAGTGCAG	51600 fluorescence intensity (a.u.)
AGCTAGCTAGCTAACTAGTAAGGAGGTACACGTAGGTAGCCGGAGTCACCTAGTGCAG	6960 fluorescence intensity (a.u.)
CAGCAGCAGCAGCAGCCGCCGCCTCCGTCCGTCCGTCCGTCGGAGTCACCTAGTGCAG	3230 fluorescence intensity (a.u.)
TTTTCAATTGTACATTGAGTCATTGACAATGCACAATTTACGGAGTCACCTAGTGCAG	3680 fluorescence intensity (a.u.)
CCGGAAAATCTATCTGTGCTTATAAATAGCCATTATCCAACGGAGTCACCTAGTGCAG	57400 fluorescence intensity (a.u.)
CTCCAGCATCGCCACCGGGTCCCCGTACGGGTTCTTCGGGCGGAGTCACCTAGTGCAG	3620 fluorescence intensity (a.u.)
GAGGAGTGGGAGGAAAATGAGTGGTGGGGAAAGGATAGGGCGGAGTCACCTAGTGCAG	4150 fluorescence intensity (a.u.)
GGGCTTGCCCATTACGCGTTGCTATAGACGCCCTTTCATTCGGAGTCACCTAGTGCAG	41600 fluorescence intensity (a.u.)
GTCCATCGGATCGGGAGCGCGCGGCGAGGCAGGCGGGGTCCGGAGTCACCTAGTGCAG	44300 fluorescence intensity (a.u.)
GTGCGCGCGGTGCTTAGGCAGACGCGGCCCAGATCGGCGCCGGAGTCACCTAGTGCAG	40500 fluorescence intensity (a.u.)
TTTATCAAAGCGTCATATATCAATGACCAGAGGTACAACACGGAGTCACCTAGTGCAG	3940 fluorescence intensity (a.u.)
AACCCTAGCCACTCTCGTTTCATTGGTCTGACTTATTGGGCGGAGTCACCTAGTGCAG	14700 fluorescence intensity (a.u.)
TAGCCGTTAGTGCCACGTGGCGCCTTCCCATTCGACCGCCCGGAGTCACCTAGTGCAG	40600 fluorescence intensity (a.u.)

— PMC7819943, “Rice protein-binding microarrays: a tool to detect cis-acting elements near promoter regions in rice”
